# Pf growth 96h – P. falciparum growth inhibition at 96 hours | P. falciparum luciferase reporter growth, 96 h | Potency, µM (titrated, usually from 28.7 µM), for the others: top-dose activity change, negative = inhibition, actives largely listed as inhibitors | actives 6.9% (n = 320,000); further: potency means the concentration at half of the fitted maximal effect; on the % scale 0 is the no-effect control and ±100 the full control effect
#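 P. falciparum expressing integrated firefly luciferase, in erythrocytes at 2% hematocrit, 0.05% parasitemia, incubated with compounds 96 h at 37 C, 5% CO2. Growth inhibition read as loss of luminescence; two-generation exposure targets delayed-death apicoplast inhibitors.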
# Pf growth 48h – P. falciparum growth inhibition at 48 hours (one generation). actives 5.9% (n = 310,000). P. falciparum luciferase growth in erythrocytes, 48 h. Potency, µM (series often up to 28.7 µM), without a hit: top-dose activity change, negative = inhibition, actives largely listed as inhibitors; further: potency means the concentration at half of the fitted maximal effect; on the % scale 0 is the no-effect control and ±100 the full control effect
#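 A one-generation exposure of luciferase-tagged malaria parasites in RPMI 1640/Albumax erythrocyte culture, 37 C and 5% CO2. Inhibition is inferred from decreased luminescence after adding detection reagent.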
# Sm TGR inh – S. mansoni TGR enzyme inhibition; purified TGR, DTNB reduction, TNB absorbance 405 nm; Potency, µM (top dose mostly 114 µM), inactives show top-dose activity change, negative = inhibition, actives largely listed as inhibitors; actives 3% (n = 360,000); AID 485364; further: potency means the concentration at half of the fitted maximal effect; on the % scale 0 is the no-effect control and ±100 the full control effect; nearly all actives have a fitted effect of over 60% in size
#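 Kinetic colorimetric format: TGR-catalysed, NADPH-driven DTNB reduction monitored via TNB absorbance. Enzyme dispensed at 20 nM; compound exposure 15 min at room temperature before reaction start.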
# HCMV antiviral – inhibitors of human cytomegalovirus; HFF cells, HCMV-luciferase reporter, 72 h; active compounds read low; activity change, negative = inhibition, % at 57.5 µM; actives 4.5% (n = 410,000); AID 1259415; in the data active means activity change below about -60%; inconclusive means no clear call, values can overlap the other calls; inactive means above about -39%; further: on the % scale 0 is the no-effect control and ±100 the full control effect
#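 Luciferase read-out from HCMV-luciferase-infected HFFs (MOI 1 PFU/cell) 72 h post infection at 37C; compounds added after 16 h cell attachment; activity normalized between buffer-only basal and Salinomycin (10uM) inhibitor controls.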
# SARS PLpro yeast – blocks SARS-CoV papain-like protease in a yeast assay; S. cerevisiae expressing SARS-CoV PLpro, growth rescue; Potency, µM (highest dose often 32.9 µM), for the others: at the top dose activity, positive = growth rescue, hits mostly activators; actives 0.19% (n = 330,000); calls by dose curve; further: potency means the concentration at half of the fitted maximal effect; 0% is about no effect; nearly all actives have a fitted effect of over 55% in size
# HCV inh – inhibitors of hepatitis C virus infection; actives 3.4% (n = 340,000); Huh7.5.1 HCVcc-Cre infection, luciferase reporter, 44 h; Potency, µM (series often up to 41.8 µM), for inactives: top-dose activity change, negative = inhibition, usual class: inhibitors; further: potency means the concentration at half of the fitted maximal effect; on the % scale 0 is the no-effect control and ±100 the full control effect
#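 After 44 h co-culture of compound, cells and HCVcc-Cre (~0.5 moi), substrate is added for 15 min at room temperature and luciferase measured over 15 sec. Cells were seeded at 1,000/well and pre-cultured 4 h.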
# Active calls of the source: *; ? = inconclusive; · = no result given; [ ] = dose if it differs, or a comment. Most compounds without a hit are left out; they make up all but 15% or so of the library. Unless noted, the call rests on the fitted dose curve; in most records, active means well fitted curve in the direction sought with a large enough effect; inconclusive means small, poorly fitted or top-dose-only effect, or another doubt; inactive means no such curve, though single readings can be large; an effect the other way counts as inactive or inconclusive.
SMILES,Pf growth 96h,Pf growth 48h,Sm TGR inh,HCMV antiviral,SARS PLpro yeast,HCV inh
O=C(CCc1ccccc1)NNC(=O)c1ccccc1Cl,2.9µM*,?,2%,15,4%,11%
CCN(CC)S(=O)(=O)c1ccc2c(c1)NC(=O)C1CCCN21 (stereo unspecified),19%,?,?,-22,5%,-2%
CCCCN(CCCC)CCCNC(=O)c1ccc2nc(N3CCCCC3)sc2c1,·,·,28µM*,58,·,·
COc1ccccc1N1Cc2ccccc2C1,?,13µM*,?,10,-3%,-20%
O=C(NCCN1CCOCC1)C1CCC(CNS(=O)(=O)c2ccc(Cl)cc2)CC1 (stereo unspecified),·,0%,-15%,48,-2%,29%
Cc1ccc(C)c(N2CCN(c3nc4ccc(C(=O)c5ccccc5)cc4n4cnnc34)CC2)c1,·,·,4%,3,·,·
OC(CNCc1ccc(-c2ccccc2)cc1)c1ccccc1 (stereo unspecified),0%,?,9%,26,6%,-27%
CC(C)CNC(=O)c1cc(S(=O)(=O)N2CCOCC2)ccc1N1CCCC1,?,?,4%,42,-2%,3%
N#Cc1ncc(-c2ccc3c(c2)OCCOCCOCCOCCOCCO3)nc1C#N,12µM*,?,0%,-39,18%,?
O=C(CC[C@H]1O[C@@H](n2ccc(=O)[nH]c2=O)[C@H](O)[C@@H]1O)N[C@H](Cc1ccccc1)C(=O)NCC1CCCO1 (stereo partly specified),·,·,·,17,·,·
O=C1CC(Nc2ccc(N3CCOCC3)cc2)C(=O)N1c1cccc(C(F)(F)F)c1 (stereo unspecified),1%,?,28µM*,·,-9%,?
O=C(NCCc1ccc(Cl)cc1)c1cc(-c2ccc(Cl)cc2)n[nH]1,·,·,0%,5,·,·
N#Cc1ccccc1OCC(=O)NC(=O)NCc1ccco1,171%,112%,0%,0,0%,6%
COc1ccc(CNC(=O)CN2C(=O)C3CCCN3c3ncc(Cl)cc32)cc1 (stereo unspecified),·,?,-26%,-5,-5%,?
CCOC(=O)C(=O)Nc1nccs1,-24%,6%,·,?,0%,11%
CC1=CC(=C(C#N)C#N)C=C(C)N1Cc1ccc(Cl)cc1,-89%,2.1µM*,3%,-18,3%,2%
COc1ccc(N(CC(=O)Nc2cccc(Cl)c2)S(=O)(=O)c2c(C)[nH]c(=O)[nH]c2=O)cc1,·,·,-1%,14,·,·
CCOC(=O)c1cc(-c2ccc(F)cc2)n(CCC(=O)Nc2cc(OC)cc(OC)c2)c1C,·,·,10%,0,·,·
Clc1ccc2c(c1)Nc1ccccc1CC2,·,·,·,-2,·,20%
CCOC(=O)C1CCCN(c2cc(=O)n(C3CCCCC3)c(=O)[nH]2)C1 (stereo unspecified),-17%,-2%,3%,4,-5%,26%
COc1ccc(NC(=O)c2c(C)nn(Cc3ccccc3)c2Cl)cc1S(=O)(=O)N1CCOCC1,?,-20%,0%,-72*,2%,?
COc1cccc(=O)c2c(C)n(-c3cc(C)cc(C)c3)c(C)c12,2.6µM*,3.3µM*,0%,-6,-15%,-23%
O=C(N/N=C/c1c(O)n(-c2ccccc2)c(=O)[nH]c1=O)c1ccncc1,45%,34%,40µM*,16,-10%,30%
CN(c1ccc(C(=O)O)cc1)S(=O)(=O)c1ccccc1,9.3µM*,27%,1%,17,2%,-4%
O=C(Cc1ccc(S(=O)(=O)N2CCOCC2)s1)Nc1cc(C(F)(F)F)ccc1N1CCCC1,?,12µM*,0%,27,0%,?
SMILES,Pf growth 96h,Pf growth 48h,Sm TGR inh,HCMV antiviral,SARS PLpro yeast,HCV inh
CC(C)Cn1c(N)c(C(=O)COC(=O)/C=C/c2ccccc2)c(=O)n(C)c1=O,10µM*,?,-7%,-76*,3%,7.1µM*
CCOc1cc(C)c(S(=O)(=O)Nc2ccc3cn[nH]c3c2)cc1C,?,?,-1%,·,-6%,10µM*
Cc1cccc(C)c1NC(=O)Cn1nc(C)c2sc3ccccc3c2c1=O,·,·,-21%,4,·,·
Cc1ccc(NC(=O)c2ccc(Br)o2)cc1S(=O)(=O)N(C)C,21%,-3%,?,33,2%,?
Cc1c(P(=S)(c2ccccc2)c2ccccc2)[n+]2ccccc2n1C/C=C/c1ccccc1,·,·,·,-99*,·,·
Cc1cccc(COCCN2CCN(S(=O)(=O)c3ccccc3)CCC2=O)c1,15µM*,-8%,1%,4,2%,4%
COc1ccc(Cl)cc1NC(=O)C(C)N(C)Cc1ccc(C(F)(F)F)cc1 (stereo unspecified),2.1µM*,7.4µM*,?,-87*,-3%,14µM*
COc1cccc(OCc2cc(C(=O)N3CCN(C4CCCC4)CC3)no2)c1,?,16%,?,-7,-11%,-21%
COc1ccc(C(=O)O/N=C(\N)c2ccccc2Cl)cc1OC,5.2µM*,10%[0.00184 µM],-12%,52,-6%,10µM*
CCOc1ccc(CCNC(=O)COn2nnc3ccc(S(=O)(=O)N4CCOCC4)cc32)cc1OCC,9.3µM*,?,-2%,-4,0%,?
COc1ccc(-c2nnc(SCC(=O)Nc3cc(C)on3)o2)cc1,?,8%,3%,-24,-1%,1%
O=C(CSc1ncnc2c1nnn2Cc1ccccc1F)NCC1CCCO1 (stereo unspecified),?,15µM*,5%,?,-2%,2%
Cc1ccc(S(=O)(=O)c2nc(S(C)(=O)=O)sc2N2CCN(C)CC2)cc1,?,-26%,-4%,-104*,-5%,-9%
Cc1ccc(N2CCN(C(=O)C(=O)c3ccc4c(c3)OCO4)CC2)cc1,·,·,·,-37,·,·

# Screening results from PubChem.
